MOR-DOR ag: agonists of human mu-delta opioid receptor heterodimerization. P35372+P41143. cells, OPRM1-OPRD1 heterodimerization, luminescence. hit rate 0.3% among 340,000. activation, % at 9.3 µM. AID 504326;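 further: 0% = vehicle-treated cells and 100% = reference agonist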
Target sequence (P35372 whole entry, looked up): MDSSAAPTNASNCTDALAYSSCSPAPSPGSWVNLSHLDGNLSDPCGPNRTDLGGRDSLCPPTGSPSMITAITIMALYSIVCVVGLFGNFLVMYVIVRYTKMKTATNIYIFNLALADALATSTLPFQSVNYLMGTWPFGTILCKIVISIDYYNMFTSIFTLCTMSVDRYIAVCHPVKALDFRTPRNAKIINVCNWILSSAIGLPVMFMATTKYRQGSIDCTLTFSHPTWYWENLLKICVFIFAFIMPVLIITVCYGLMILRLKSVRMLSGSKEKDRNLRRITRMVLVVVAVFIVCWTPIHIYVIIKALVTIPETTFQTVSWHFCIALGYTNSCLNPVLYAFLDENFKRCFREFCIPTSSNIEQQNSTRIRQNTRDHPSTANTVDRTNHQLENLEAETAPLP
Target sequence (P41143 whole entry, looked up): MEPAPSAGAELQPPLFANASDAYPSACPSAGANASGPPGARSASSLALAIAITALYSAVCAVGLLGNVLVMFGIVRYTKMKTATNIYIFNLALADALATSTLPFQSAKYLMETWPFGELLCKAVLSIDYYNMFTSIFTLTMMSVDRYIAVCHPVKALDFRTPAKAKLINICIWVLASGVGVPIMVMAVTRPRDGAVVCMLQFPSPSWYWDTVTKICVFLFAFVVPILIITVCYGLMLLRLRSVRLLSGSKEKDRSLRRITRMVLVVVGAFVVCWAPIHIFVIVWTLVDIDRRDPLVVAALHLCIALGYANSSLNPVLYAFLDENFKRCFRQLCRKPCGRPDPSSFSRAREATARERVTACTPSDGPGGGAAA
HTR5A ag ctr: HTR5A agonism, opioid heterodimer counter-screen; P47898; HTR5A agonist assay, luminescence, cell-based; activation, % at 9.3 µM; hit rate 0.61% among 340,000; in the data active means activation mostly above about 9.5%, no sharp cut-off; inactive means mostly below about 7.6%;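 further: 0% = cells with vehicle only and 100% = reference agonist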
HTR5A inv ag: counter-screen for OPRM1-OPRD1 inverse agonists: human HTR5A inverse agonism; P47898; HTR5A cell line, luminescence; inhibition, % at 9.3 µM; hit rate 0.083% among 340,000; AID 504634; in the data active means inhibition mostly above about 23%, no sharp cut-off; inactive means mostly below about 18%;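 further: 0% = cells with DMSO and 100% = no-cell wells with DMSO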
MOR-DOR inv ag: inverse agonists of human mu-delta opioid receptor heterodimerization. inhibition, % at 9.3 µM. P35372+P41143. cell-based MOR-DOR heterodimer luminescence, inverse agonism. hit rate 0.21% among 340,000; in the data active means inhibition above about 22%, passing the limit was not always enough;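 further: 0% = cells with DMSO and 100% = wells without cells with DMSO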
OPRM1-D1 ag cf: OPRM1-OPRD1 heterodimer agonism, confirmation | cells, MOR-DOR heterodimerization, luminescence complementation | shares compounds with MOR-DOR ag | hit rate 45% among 830 | AID 504904 | activation, % at 9.3 µM;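 further: 0% = vehicle-treated cells and 100% = reference agonist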
HTR5A ag ctr2: counter-screen for OPRM1-OPRD1 agonists: human HTR5A agonism; shares compounds with MOR-DOR ag; activation, % at 9.3 µM; hit rate 8% among 830; AID 504905; HTR5A agonist counterscreen, cell luminescence; in the data active means activation above about 17%;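 further: 0% = vehicle-treated cells and 100% = reference agonist response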
An asterisk follows results filed as active; i = inactive; . = no result given; ! = a repeat was not active. Sampled rows, rich in hits. Any-hit rate of the full collection: about 1.1%. Unless noted, no stated cut-off is given here; in the data, active means activation above about 18%; inactive means the rest.

SMILES | MOR-DOR ag | HTR5A ag ctr | HTR5A inv ag | MOR-DOR inv ag | OPRM1-D1 ag cf | HTR5A ag ctr2
CN1C(=O)CSc2ccc(NC(=O)N3CCN(c4ccccn4)CC3)cc21 | 36* | 1 | -2 | -218 | 26* | 8
COc1ccc(C(CNC(=O)c2cccc(S(=O)(=O)NCc3ccccc3)c2)N(C)C)cc1 (stereo not given) | 20* | -2 | 12 | -104 | 15 | 0
O=C(Nc1ncc(Cc2ccc(SC(F)F)cc2)s1)c1ccc(OC(F)F)cc1 | 19* | 1 | -42 | -98 | 16 | 1
C/C(=N\NC(=O)CNc1cccc(Cl)c1C)c1cccs1 | 0 | -2 | -12 | -2 | . | .
CN(C)C(CNC(=S)Nc1ccccc1Cl)c1cccnc1 (stereo not given) | 407* | 0 | 5 | i | 387* | -2
Cc1ccc2c(C)c(C(=O)N(Cc3cccs3)C3CCS(=O)(=O)C3)oc2c1 (stereo not given) | 47* | 1 | -18 | -282 | 75* | 3
CCOc1ccc(OCCN2C(=O)c3ccccc3C2=O)cc1 | 0 | -3 | -10 | 2 | . | .
O=C(NCCO)C(=O)NCC1OCCCN1S(=O)(=O)c1cccs1 (stereo not given) | -1 | 2 | -4 | 3 | . | .
CS(=O)(=O)c1ccc(Cl)c(NC(=O)C2CCN(S(=O)(=O)c3cccs3)CC2)c1 | -5 | 3 | 7 | 20 | . | .
COc1ccc(C(CNC(=O)c2cccc(NS(=O)(=O)c3ccc(Br)cc3)c2)N(C)C)cc1 (stereo not given) | 74* | -6 | 14 | -384 | 12 | 4
COc1ccc(C2c3c(-c4ccccc4O)n[nH]c3C(=O)N2Cc2ccco2)cc1OC (stereo not given) | -1 | -5 | 17 | 7 | . | .
O=C(CSc1ccccc1)Nc1ccc(-c2nc3ccccc3[nH]2)cc1 | 22* | 8 | -32 | -111 | 5 | -2
COc1ccc(-n2c3c(cc(C(=O)NNc4ccccc4C)c2=O)C(=O)CC(C)(C)C3)cc1 | 99* | 3 | -7 | -470 | 133* | -1
CN(C)C(CNC(=S)Nc1cccc(Cl)c1)c1ccccc1 (stereo not given) | 357* | 9 | -19 | i | 421* | 3
CCOC(=O)C1(Cc2ccccc2)CCN(Cc2cn[nH]c2-c2ccccc2)CC1 | 36* | 5 | -3 | -260 | 1 | 23*
COc1ccc(/C=N\NC(=O)CNC(=O)C(c2ccccc2)c2ccccc2)cc1[N+](=O)[O-] | 1 | 5 | -14 | -4 | . | .
O=C(Nc1ccc(C(F)(F)F)cc1[N+](=O)[O-])O[C@H]1[C@H](Cc2ccccc2)NS(=O)(=O)[C@H]2C[C@@H]3C=C[C@]12O3 | 18* | -1 | -7 | -107 | 12 | 2
CCCCCCCCCCCCCCCC[N+](C)(C)CCN(Cc1ccc(OC)cc1)c1ncccn1 | 29* | 23 | -32 | -163 | 35* | 0
CCOc1ccc(NC(=O)CN(C)C(=O)CN2C(=O)c3ccc([N+](=O)[O-])cc3C2=O)cc1OCC | 5 | 5 | -14 | -33 | . | .
CN(C)C(CNC(=O)c1cnc(Cl)c(Cl)c1)c1ccccc1 (stereo not given) | 353* | -1 | 3 | i | 374* | 0
CSC(=Nc1ccccc1)N=C(SCc1ccccc1)N(C)C | 76* | 11 | -41 | -333 | 38* | 0
CN(C)C(CNC(=O)c1cc(S(=O)(=O)N2CCOCC2)ccc1Cl)c1cccs1 (stereo not given) | 5 | 1 | -2 | -22 | . | .
NS(=O)(=O)c1ccc(NC(=S)Nc2cc(Cl)c(Cl)cc2Cl)cc1 | 1 | 2 | -7 | -8 | . | .
COc1ccc(CCNc2ccc(C(CC(N)=O)NC(=O)c3cc(OC)ccc3OC)cc2[N+](=O)[O-])cc1 (stereo not given) | -1 | -1 | -3 | 4 | . | .
COc1ccc(C2CC(c3ccc(Br)cc3)=NN2C(=O)CSC2=NCCS2)cc1 (stereo not given) | 102* | 0 | 12 | -492 | 7 | 9
SMILES | MOR-DOR ag | HTR5A ag ctr | HTR5A inv ag | MOR-DOR inv ag | OPRM1-D1 ag cf | HTR5A ag ctr2
CCOC(=O)C1(CCOc2ccccc2)CCN(Cc2cnc(C)s2)CC1 | 72* | -2 | 7 | -397 | 80* | -1
Cc1ccc(N2CCN(C(=S)c3ccc(-c4cccc([N+](=O)[O-])c4)o3)CC2)cc1 | -2 | -2 | 5 | 11 | . | .
COc1ccc(-c2cc(C3CCN(c4cc(Cl)nc(N)n4)CC3)[nH]n2)cc1 | 0 | 5 | -11 | 0 | . | .
Cc1ncccc1C(=O)N1CCCC(C(=O)c2ccc3c4c(cccc24)CC3)C1 (stereo not given) | -3 | -2 | 9 | 15 | . | .
O=C(O)/C=C1\NC(=O)c2ccccc21 | -4 | 5 | 0 | 16 | . | .
c1ccc(C2[C@H]3CN(Cc4cccnc4)[C@H](c4ccccc4)C34CC2(c2cccnc2)C4)cc1 (stereo not given in full) | 80* | -5 | -20 | -434 | 75* | -4
c1ccc(CCNc2ccnc3cc4ccccc4cc23)cc1 | 32* | 10 | 4 | -164 | 24* | 12
CCOC(=O)C1=C(C)N(CCCCCC(=O)O)C(=O)NC1c1ccccc1OS(=O)(=O)c1ccc(C)cc1 (stereo not given) | 57* | 6 | -15 | -335 | 4 | 8
CC1CCN(C(=O)c2cc(Cl)ccc2NC(=O)c2ccco2)CC1 | -2 | 7 | -21 | 10 | . | .
Cc1oc2c(c1C(=O)c1ccccc1)C(=O)C(=O)c1ccccc1-2 | 18* | 1 | -2 | -90 | 21* | 5
CN(C)C(CNC(=S)Nc1ccccc1)c1cccnc1 (stereo not given) | 108* | 8 | -28 | i | 103* | 1
COc1ccc(-n2c3c(cc(C(=O)NNc4ccccc4)c2=O)C(=O)CC(C)(C)C3)cc1 | 129* | -2 | 4 | i | 0 | 3
O=C(Nc1cccnc1)c1sc(Nc2ccccc2F)nc1-c1ccccc1 | 21* | -1 | -32 | -111 | 5 | 5
Cc1nc(N2CCN(c3ccc(Cl)cc3)CC2)[nH]c(=O)c1C | -1 | 4 | -15 | 5 | . | .
Cc1cc(N2CCN(c3ccc([N+](=O)[O-])c4cccnc34)CC2)c2ccccc2n1 | 36* | 2 | -5 | -216 | 52* | 10
CCOC(=O)C1(Cc2cccc(F)c2)CCN(Cc2cnc(C)s2)CC1 | 22* | 2 | -4 | -113 | 24* | 1
CCOc1ccc(CCNC(=O)COC(=O)c2ccc(OC(C)C)cc2)cc1OCC | 0 | 4 | 1 | 0 | . | .
COC(Cc1nnc(SC)n1-c1ccc(Cl)cc1)OC | -2 | -4 | 13 | 11 | . | .
CCc1cccc(C)c1NC(=S)NCC(c1cccnc1)N(C)C (stereo not given) | 139* | -4 | 10 | i | 129* | 2
COc1ccc(S(=O)(=O)N(C)C[C@H]2Oc3c(NS(=O)(=O)c4ccc(F)cc4)cccc3C(=O)N([C@H](C)CO)C[C@@H]2C)cc1 | -1 | -4 | 17 | 7 | . | .
Cc1noc(C)c1NC(=O)N(C)C[C@H]1Oc2c(NC(=O)C3CCCCC3)cccc2C(=O)N([C@H](C)CO)C[C@@H]1C | -2 | -2 | 6 | 12 | . | .

Assay outcomes (PubChem BioAssay)
